Measured values: PubChem BioAssay AID652257 (The Scripps Research Institute Molecular Screening Center, 2013)
Where “and” joins values, the source holds several entries; their conditions need not be identical. Identical values can stand only once. In all, about 370,000 compounds went through this assay and about 4,800 (1.3%) were called active.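 Rule for the calls: active = inhibition above about 21% made by adding two undisclosed values (limit read from the data); inactive = the rest.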 The full list was thinned out, with actives kept by preference. More than one record can exist for a structure, and the calls need not agree.

Target: Protein arginine N-methyltransferase 1 (Homo sapiens) (UniProt Q99873)
Experiment: human PRMT1 activity-probe blockers – biochemical, fluorescence polarization, primary screen (AID 652257)
Settings: recombinant PRMT1, activity-based probe fluorescence polarization; at 2.79 µM; stronger effect = higher value

Sequence of Protein arginine N-methyltransferase 1 (Homo sapiens) (Q99873 whole entry, looked up): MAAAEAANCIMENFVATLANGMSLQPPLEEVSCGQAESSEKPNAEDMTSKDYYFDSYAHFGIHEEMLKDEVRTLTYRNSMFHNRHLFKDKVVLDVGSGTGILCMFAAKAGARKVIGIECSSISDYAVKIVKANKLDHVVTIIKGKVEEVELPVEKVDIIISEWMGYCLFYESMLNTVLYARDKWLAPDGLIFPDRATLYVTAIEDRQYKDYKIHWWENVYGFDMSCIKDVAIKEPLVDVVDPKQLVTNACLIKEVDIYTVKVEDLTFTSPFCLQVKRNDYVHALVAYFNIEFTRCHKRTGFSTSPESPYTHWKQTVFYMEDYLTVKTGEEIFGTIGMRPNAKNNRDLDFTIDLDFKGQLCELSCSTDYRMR

Compound | inhibition
COc1ccc(-n2c(SCC(=O)Nc3ccc4c(c3)OCCO4)nnc2-c2ccc(Cl)cc2)cc1 | -2.7% (inactive)
Cc1c(C(C)CCCO)oc(=O)c2c1Oc1c(C)c(C(C)C[C@@H](C)O)oc(=O)c1C2 (some centres undefined) | 1.8% (inactive)
COc1ccc2c(C(C)c3ccc(N)cc3)cn(C)c2c1 (centres undefined) | -4.35% (inactive)
Cc1ccc(-c2nn(-c3ccccc3)cc2/C=C2\SC(=S)N(CCCCCC(=O)O)C2=O)o1 | 78.2% (active)
O=C(CCSc1ccccc1)NCCSc1ccccn1 | -0.03% (inactive)
CC(=O)Nc1ccc(N2C(=O)CC(Sc3nccc(C)n3)C2=O)cc1 (centres undefined) | 15.5% (inactive)
COC(CNC(=O)[C@H](Cc1ccccc1)NC1(C(=O)NC2CCCCC2)CCCCC1)OC | -5.82% (inactive)
O=C(NCc1cccs1)C1CCN(S(=O)(=O)c2ccccc2[N+](=O)[O-])CC1 | -2.52% (inactive)
CCOc1ccc(-c2n[nH]c(=S)n2/N=C/c2cc3c(cc2[N+](=O)[O-])OCO3)cc1 | -0.65% (inactive)
Cc1ccc(N/N=C2\COC(C)(C)CC2=O)cc1 | -2.4% (inactive)
Cn1c(=O)c2cn(-c3cccc4ccccc34)cc2n(C)c1=O | -1.91% (inactive)
COc1ccc(CN2C(=O)N3Cc4cc(OC)ccc4C3CS2(=O)=O)cc1 (centres undefined) | 3.9% (inactive)
O=C(Cc1ccc(-c2ccccc2)cc1)NC(c1ccccc1)c1ccccc1 | 44.1% (active)
CCC(=O)N1c2ccc(S(=O)(=O)NCc3ccco3)cc2CC1C (centres undefined) | 4.05% (inactive)
COc1cccc2c1OCC(CN1CCN(C3CCCCC3)C(CCO)C1)=C2 (centres undefined) | -3.92% (inactive)
Cc1ccc(-c2nc(C3CCCN(S(=O)(=O)c4ccc(Br)s4)C3)no2)cc1 (centres undefined) | 3.15% (inactive)
Cc1cccc(NC(=O)c2nc(S(=O)(=O)Cc3ccccc3)ncc2Cl)c1 | 31.1% (active)
O=C(CN1CCCc2ccccc21)NCc1ccc(F)cc1 | -5.39% (inactive)
COC(=O)Nc1nc2ccc(C(=O)C3CC3)cc2[nH]1 | -5.37% (inactive)
C[C@@H]1COc2cccc(N3CCCC3)c2S(=O)(=O)N1C | 10.8% (inactive)
Cc1cc(=O)[nH]c(SCC(=O)Nc2ccc(Cl)cc2C)n1 | -2.19% (inactive)
COCCCNC(=O)C[C@H]1C[C@@]2(C(=O)OC)C(=C[C@H](C(C)(C)C)O[C@@H]2C)N(Cc2ccc(Cl)cc2Cl)C1=O | 4.84% (inactive)
C[C@H]1[C@H](NC(=O)c2cccc(N(C)C)c2)CC[C@@]23CCCN2C(=O)CCC[C@@H]13 | -0.17% (inactive)

Compound | inhibition
O=C(CSc1n[nH]c(-c2cccnc2)n1)Nc1ccnc2ccccc12 | -1.69% (inactive)
COc1ccc(-c2nn(C)c(=O)c3ccccc23)cc1NC(=O)COc1ccccc1 | 3.05% (inactive)
COc1cc2c(cc1OC)C(Cc1cc(OC)c(OC)cc1[N+](=O)[O-])=NCC2 | 8.89% (inactive)
CCCNC(=O)Nc1ccc2c(c1)C(=O)N(C)[C@H]1CC[C@H](CC(=O)NCC3CCCCC3)O[C@@H]1CO2 | 1.64% (inactive)
COC(=O)C12C=C3CC(c4ccccc4)=C3C(=O)N1Cc1[nH]c3ccccc3c1C2 (centres undefined) | -2.05% (inactive)
CN(C)Cc1cn(-c2ccc(-c3noc4c3C(=O)N(CC(=O)N3CCOCC3)CC4)cc2)nn1 | 3.49% (inactive)
CC(C)c1ccc(NC2CCCN(C(=O)c3ccncc3)C2)cc1 (centres undefined) | 5.83% (inactive)
CC(C)NC(=O)NNc1c(Cl)cncc1Cl | -2.84% (inactive)
Cc1cccc(C)c1NC(=O)C(c1ccc(C(F)(F)F)cc1)n1c(=O)c(-c2ccco2)nc2ccccc21 (centres undefined) | 23.1% (active)
CN1CC(=O)N=C1N | -1.28% (inactive) and 0.16% (inactive)
N#CC1(Nc2ccc3c4c(cccc24)CC3)CCCCC1 | 50.2% (active)
O=C(CCl)NC1CCCCN(Cc2cccc(C(F)(F)F)c2)C1=O (centres undefined) | 3.41% (inactive)
CCOc1ccc(-c2nc(C)sc2CC(=O)O)cc1 | 4.47% (inactive)
COc1ccccc1C(=O)NN1C(=O)C2C3C=CC(O3)C2C1=O (centres undefined) | 35.6% (active)
O=C(CSc1nnc(-c2ccccc2)n1Cc1ccco1)Nc1ccccc1-c1ccccc1 | 12.6% (inactive)
O=C(Nc1nc2ccc(Cl)cc2s1)c1cc(-c2ccc(Cl)cc2)nc2ccccc12 | 9% (inactive)
COc1ccc(C2Nc3ccccc3C(=O)N2Cc2cccs2)cc1COc1c(C)cccc1C (centres undefined) | -1.12% (inactive)
O=C(NC1CCC1)c1ccc(C#CC2CC2)cn1 | -0.43% (inactive)
COc1ccc(C2CC(c3cccs3)=NN2c2nc(C)c(C(C)=O)s2)cc1OC (centres undefined) | 0.1% (inactive)
CN(CC(=O)Nc1ccc(C(N)=O)cc1)S(=O)(=O)c1ccc2c(c1)OCCO2 | -3.91% (inactive)
O=C(COc1ccccc1O)NC1CCCC1 | 3.06% (inactive)
COc1ccc(-n2c(SCC(=O)Nc3ccccc3-c3ccccc3)nnc2-c2cccnc2)cc1 | -3.53% (inactive)
Nn1c(SCC(=O)Nc2cccc3ccccc23)nnc1-c1cc(-c2ccc(F)cc2)n[nH]1 | 2.17% (inactive)

Compound | inhibition
O=C(Oc1ccccc1C(=S)N1CCCCC1)c1cc([N+](=O)[O-])cc([N+](=O)[O-])c1 | 41.9% (active)
O=C(CSc1nnc(-c2cccc(Cl)c2)n1Cc1ccco1)Nc1ccc(OCc2ccccc2)cc1 | -2.9% (inactive)
O=C(C(=O)N1CCN(c2ccccc2)CC1)c1ccc2c(c1)OCO2 | 0.48% (inactive)
COc1ccc(CCN2CNc3c(c(=O)n(C)c(=O)n3C)C2)cc1OC | 5.09% (inactive)
CCOC(=O)c1ccc(N2C(=O)CC(N(C)Cc3ccccc3)C2=O)cc1 (centres undefined) | 1.83% (inactive)
O=C(CN1CCc2ccccc21)NC(c1ccccc1)c1ccccc1 | -3.28% (inactive)
COC(=O)C1CN(CCc2ccccc2)CCS(=O)(=O)N1Cc1cccc(Cl)c1 (centres undefined) | 4.71% (inactive)
N#CC1=C(N)Oc2[nH]c(=S)[nH]c(=O)c2C12C(=O)Nc1ccccc12 (centres undefined) | 37.2% (active)
O=C(CNS(=O)(=O)c1ccccc1)NCC(=O)OCc1ccccc1F | 1.67% (inactive)
CCN(CC)C(=O)CC[C@H]1CC[C@]2(CCCN(Cc3ccc(Cl)cc3)C2)O1 | -4.34% (inactive)
O=C(O)c1ccccc1CSc1nc2ccccc2s1 | 40.8% (active)
CCCCC(=O)N[C@@H]1CC[C@@]23CCCN2C(=O)CCC[C@H]3[C@H]1C | -1.5% (inactive)
COCC(C)NC(=O)CSc1nc2nn(-c3ccccc3)c(=O)c-2c2n1CCCCC2 (centres undefined) | 5.41% (inactive)
CC1CN(Cc2ccco2)C(=S)N(c2ccccc2)C1=O (centres undefined) | 6.21% (inactive)
N#Cc1ccccc1S(=O)(=O)N1CCN(C(=O)c2cc(-c3ccccc3)nn2-c2ccccc2)CC1 | -1.25% (inactive)
CCOC(=O)N1CCN(C(c2cccnc2)c2ccc3cccnc3c2O)CC1 (centres undefined) | 26.1% (active)
COc1ccc(COCCN2CCN(S(=O)(=O)c3ccccc3)CCC2=O)cc1 | 1.29% (inactive)
Cc1cc(=O)cc(C)[nH]1 | -3.92% (inactive)
CN(C)C(CNC(=O)c1cccc(S(=O)(=O)N2CCc3ccccc3C2)c1)c1ccccc1 (centres undefined) | 2.65% (inactive)
CCn1c(CSCc2c(Cl)cccc2Cl)n[nH]c1=S | -0.4% (inactive)
NC(=O)NC(=O)CSc1nc2cc([N+](=O)[O-])ccc2n1-c1cccc(C(F)(F)F)c1 | -3.17% (inactive)
Cc1cc2nc3c(=O)n(Cc4ccccc4)c(=O)[nH]c3nc2cc1N | 142% (active)
FC(F)(F)c1cccc(Cn2ccc3ccc(-c4ccc5ccn(Cc6ccccc6)c5c4)cc32)c1 | -0.46% (inactive)

Compound | inhibition
CCc1cccc2c3c([nH]c12)C(CC)(CC(=O)O)OCC3 (centres undefined) | 1.16% (inactive)
Cc1cccnc1NC(=O)Cn1c(=O)oc2ccccc21 | 5.97% (inactive)
COc1ccccc1-n1c(SCC(=O)Nc2ccc(Cl)cc2)nc(O)c(Cc2ccccc2)c1=O | 34.5% (active)
Cc1ccnc(-n2sc3ccccc3c2=O)n1 | 90.7% (active)
O=C(c1cccc(C(F)(F)F)c1)N1CC[C@H]2[C@H](CCCN2Cc2cc(F)cc(F)c2)C1 | -3.31% (inactive)
CN1C(=O)c2cc(NS(C)(=O)=O)ccc2OC[C@@H]2O[C@@H](CC(=O)NCc3ccc(-c4ccccc4)cc3)CC[C@H]21 | -3.76% (inactive)
COc1ccc(OC)c(C(O)c2nc3ccccc3n2C)c1 (centres undefined) | 5.63% (inactive)
Cc1cc(Cl)ccc1C(=O)C1CCCN(C(=O)c2nonc2C)C1 (centres undefined) | -0.28% (inactive)
CCOC(=O)C(C)n1nc(-c2ccccc2)c2ccccc2c1=O (centres undefined) | -2.85% (inactive)
O=C(CSc1nc2ccccc2n1Cc1ccccc1Cl)N/N=C\c1c[nH]c2ccccc12 | -0.85% (inactive)
CCCNC(=O)NCc1ccc(N2CCCC2=O)cc1 | 0.33% (inactive)
CO/N=C(\C(=O)N[C@@H]1C(=O)N2C(C(=O)O)=C(COC(C)=O)CS[C@H]12)c1csc(N)n1 (stereo in doubt) | 16% (inactive) and 23.3% (active) and 25.5% (active)
CC(C)(C)c1ccc(C(CC(=O)O)NS(=O)(=O)Cc2ccccc2)cc1 (centres undefined) | -1.05% (inactive)
C=CS(=O)c1sc(Cl)c(N2CCOCC2)c1[N+](=O)[O-] (centres undefined) | 73.1% (active)
N#Cc1ccccc1S(=O)(=O)N1CCN(Cc2c(O)ccc3ccccc23)CC1 | 34.5% (active)
O=C(CCNC(=O)c1ccccc1)NN=Cc1ccc(Br)o1 | 24.6% (active)
CN1CCc2nc(SC(C(=O)O)c3ccccc3)c(C#N)c(-c3cccs3)c2C1 (centres undefined) | 11.9% (inactive)
Cc1cc2nc(-c3ccc(F)cc3)c(Cc3ccsc3)n2c(C)c1Br | 1.03% (inactive)
COc1cccc(-c2nn(-c3ccccc3)cc2/C=C(\C#N)C(=O)NCCCn2ccnc2)c1 | -2.79% (inactive)
Cc1ccc(-n2c(C)cc(/C=C(\C#N)C(=O)NCC3CCCO3)c2C)cc1 (centres undefined) | -0.82% (inactive)
